The values that follow come from PubChem BioAssay (EPA / NIEHS).

Assay [1] concerns the target Glucocorticoid receptor (Homo sapiens) (UniProt P04150). Kind of assay: ATG_GR_TRANS: Attagene TRANS-FACTORIAL HepG2 Assay for human Glucocorticoid Receptor (GR) (AID 2282978; active = hit-call score of the fitted dose curve at least 0.9, where 1 is the maximum;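 note: activators score as hits since higher reporter transcript over DMSO is fitted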). The note with it: HepG2 Attagene TRANS GR reporter, mRNA transcription. The method in brief:
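Measurement of GAL4-UAS-driven reporter mRNA in human HepG2 liver cells 24 h post-dosing, using RT-PCR with fluorescent labelling and capillary electrophoresis; the transfected constructs report exogenous NR-GAL4 chimera activity, fitted upward against DMSO.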

The target in assay [2] is Bile acid receptor (Homo sapiens) (UniProt Q96RI1). Briefly: ATG_FXR_TRANS: Attagene TRANS-FACTORIAL HepG2 Assay for Farnesoid X Receptor (FXR) (AID 2282979; active = hit-call score of the fitted dose curve at least 0.9, where 1 is the maximum;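 note: hits raise reporter mRNA above DMSO so AC50 marks FXR activation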). The note with it: HepG2 Attagene TRANS FXR-GAL4 reporter transcription. The method in brief: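 Transient transfection of HepG2 with multiplexed GAL4-UAS reporter units; exogenous FXR-GAL4 chimera. Dose 24 h → TriZol RNA → oligo(dT) RT → PCR, 6-FAM primer extension, HpaI cut → CE. Gain vs DMSO.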

In assay [3] the target is Oxysterols receptor LXR-beta (Homo sapiens) (UniProt P55055). Briefly: ATG_LXRb_TRANS: Attagene TRANS-FACTORIAL HepG2 Assay for human Liver X Receptor beta (LXRb) (AID 2282981; active = hit-call score of the fitted dose curve at least 0.9, where 1 is the maximum). The note with it: HepG2 Attagene TRANS GAL4-LXRb reporter, mRNA. A digest of the protocol: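 Gain-of-signal mRNA reporter endpoint, DMSO as negative control. Transiently transfected HepG2 cells carrying the NR-Gal4 chimera and GAL4-UAS reporter units were treated 24 h; transcripts quantified by RT-PCR and capillary electrophoresis fluorescence.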

Assay [4] is described as follows: ATG_M_06_TRANS: Attagene TRANS-FACTORIAL HepG2 Assay for M06 Transcription Factor (Internal Marker) (AID 2282983; active = hit-call score of the fitted dose curve at least 0.9, where 1 is the maximum). The note with it: HepG2 Attagene TRANS M06 internal marker reporter. The method in brief: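 Transfect HepG2 with MRTUs → dose compounds 24 h → isolate RNA, oligo(dT) RT → PCR with reporter primers → 6-FAM primer extension → HpaI digest → CE fragment analysis. Positive direction vs DMSO.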

Assay [5] can be described thus: ATG_M_32_TRANS: Attagene TRANS-FACTORIAL HepG2 Assay for M32 Transcription Factor (Internal Marker) (AID 2282984; active = hit-call score of the fitted dose curve at least 0.9, where 1 is the maximum;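 note: transcript level of a background control reporter unit measured by RT-PCR and capillary electrophoresis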). The conditions noted are these: HepG2 Attagene TRANS M32 internal marker reporter. The method in brief: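 Capillary electrophoresis of 6-FAM-labelled reporter fragments gives the signal; data fitted for gain over DMSO negative control. Source: HepG2 cells bearing transient multiple reporter transcription units, 24 h exposure.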

Assay [6] concerns the target Nuclear receptor subfamily 4 group A member 2 (Homo sapiens) (UniProt P43354). Kind of assay: ATG_NURR1_TRANS: Attagene TRANS-FACTORIAL HepG2 Assay for human Nuclear Receptor Related Protein 1 (NURR1) (AID 2282985; active = hit-call score of the fitted dose curve at least 0.9, where 1 is the maximum). The note with it: HepG2 Attagene TRANS reporter, mRNA readout. The method in brief:
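HepG2 / transient MRTU transfection / 24 h compound exposure / RT-PCR + CE fluorescence of reporter mRNA / gain-of-signal vs DMSO.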

For assay [7], the target named is Transcriptional activator Myb (Homo sapiens) (UniProt P10242). Briefly: ATG_Myb_CIS: Attagene CIS-FACTORIAL HepG2 Assay for human Myeloblastosis (Myb) Proto-Oncogene Transcription Factor (AID 2282986). The conditions noted are these: HepG2 Attagene CIS-FACTORIAL Myb reporter transcription; actives raise or lower the signal. The method in brief:
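Fluorescence signals from capillary electrophoresis of RT-PCR-amplified reporter cDNA give the read-out. Cells: HepG2 transfected with multiple cis-regulated reporter units. Exposure lasts 24 hours; DMSO defines baseline for gain or loss of signal.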

Assay [8] has as its target Nuclear respiratory factor 1 (Homo sapiens) (UniProt Q16656). Kind of assay: ATG_NRF1_CIS: Attagene CIS-FACTORIAL HepG2 Assay for human Nuclear Respiratory Factor 1 (NRF1) Orphan Gene (AID 2282987). The note with it: HepG2 NRF1 cis-element reporter, Attagene multiplex; actives raise or lower the signal. The method in brief:
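Transcriptional reporter readout, one component of a 52-endpoint multiplexed HepG2 panel. Exposure 24 h; mRNA detected via RT-PCR and fluorescent capillary electrophoresis; fitting in both directions against DMSO.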

A short description of assay [9]: ATG_NFI_CIS: Attagene CIS-FACTORIAL HepG2 Assay for human Nuclear Factor I (NFI) (AID 2282989). The note with it: HepG2 cis-regulatory reporter, NFI response element transcription; actives raise or lower the signal. A digest of the protocol:
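Read-out: reporter mRNA via RT-PCR plus capillary electrophoresis with fluorescence detection. Transiently transfected HepG2 (endogenous TF activity on cis promoters), 24 h compound exposure; gain or loss of signal fitted against DMSO.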

For assay [10], the target named is Myc proto-oncogene protein (Homo sapiens) (UniProt P01106). Kind of assay: ATG_Myc_CIS: Attagene CIS-FACTORIAL HepG2 Assay for human Myelocytomatosis (Myc) Proto-Oncogene Transcription Factor (AID 2282990). The note with it: HepG2, Attagene cis-reporter transcription factor activity; actives raise or lower the signal. A digest of the protocol:
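Read-out: fluorescent reporter mRNA fragments resolved by capillary electrophoresis after RT-PCR. Human HepG2 liver cells carried transfected cis-element reporter units and were dosed for 24 h. Gain or loss of signal fitted relative to DMSO baseline.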

A short description of assay [11]: ATG_NF_kB_CIS: Attagene CIS-FACTORIAL HepG2 Assay for human Nuclear Factor Kappa B (NF-kB) (AID 2282991). The conditions noted are these: HepG2 Attagene cis-factorial NF-kB reporter mRNA; actives raise or lower the signal. A digest of the protocol:
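HepG2, transient multi-reporter transfection, cis promoter elements (endogenous TFs). 24 h exposure. Total RNA → RT → PCR → 6-FAM label → HpaI → CE. Gain/loss vs DMSO.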

The nature of assay [12]: ATG_NRF2_ARE_CIS: Attagene CIS-FACTORIAL HepG2 Assay for human Nuclear Factor Erythroid 2 Related Factor 2 (NFR2) response to Antioxidant Response Elements (ARE) (AID 2282992).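 For AC50: reporter mRNA level measured by RT-PCR and capillary electrophoresis fluorescence.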 The conditions noted are these: HepG2 Attagene ARE/NRF2 reporter, transcription factor activity; actives raise or lower the signal. The method in brief: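 Multiplexed reporter mRNA profiling in HepG2 after a 24 h chemical exposure. Curves fitted in both directions relative to DMSO negative control.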

A short description of assay [13]: ATG_Oct_MLP_CIS: Attagene CIS-FACTORIAL HepG2 Assay for human Octamer-Binding Transcription Factor (Oct) (AID 2282993). The conditions noted are these: HepG2 Attagene cis-factorial Oct reporter, mRNA; actives raise or lower the signal. A digest of the protocol: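 Read-out: reporter mRNA via RT-PCR plus capillary electrophoresis of 6-FAM-labelled fragments. Transiently transfected HepG2, 24 h exposure, endogenous TF activity on cis elements. Gain or loss of signal fitted relative to DMSO.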

Assay [14] concerns the target Cellular tumor antigen p53 (Homo sapiens) (UniProt P04637). Kind of assay: ATG_p53_CIS: Attagene CIS-FACTORIAL HepG2 Assay for human p53 Transcription Factor (AID 2282994). The note with it: HepG2 p53 cis-element reporter, Attagene mRNA; actives raise or lower the signal. The method in brief:
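Multiplexed reporter mRNA assay in human HepG2 liver cells; cis-regulated units report endogenous factor activity. Values come from bidirectional curve fitting against DMSO negative control after 24 h treatment.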

Assay [15] can be described thus: BSK_3C_TissueFactor: BioMAP Diversity Plus: 3C Assay for Tissue Factor Biomarker Activity (AID 2282997). The conditions noted are these: BioMAP 3C HUVEC, tissue factor biomarker readout; actives raise or lower the signal. The method in brief: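 ELISA read-out of Tissue Factor levels on human umbilical vein endothelium collected 24 h after chemical dosing. Gain or loss of signal was fitted relative to DMSO.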

Assay [16] is described as follows: BSK_3C_uPAR: BioMAP Diversity Plus: 3C Assay for Urokinase-type plasminogen activator receptor (uPAR) Biomarker Activity (AID 2282998). The conditions noted are these: BioMAP 3C HUVEC, uPAR biomarker ELISA; actives raise or lower the signal. A digest of the protocol:
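HUVEC primary cells; 24 h post-dose; uPAR by ELISA; gain or loss of signal fitted bidirectionally vs DMSO baseline.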
Background: ELISA stands for enzyme-linked immunosorbent assay.

The nature of assay [17]: BSK_3C_VCAM1: BioMAP Diversity Plus: 3C Assay for Vascular cell adhesion molecule 1 (VCAM1) Biomarker Activity (AID 2282999). The note with it: BioMAP 3C HUVEC, VCAM1 ELISA, cytokine-stimulated; actives raise or lower the signal. A digest of the protocol: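 Human umbilical vein endothelial cells (3C system), biomarker read by ELISA 24 h after dosing; bidirectional fit against DMSO baseline. Cytotoxicity tracked by SRB total-protein staining in parallel cultures at biomarker time.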

Assay [18] deals with Oxysterols receptor LXR-alpha (Homo sapiens) (UniProt Q13133). Kind of assay: ATG_LXRa_TRANS: Attagene TRANS-FACTORIAL HepG2 Assay for human Liver X Receptor alpha (LXRa) (AID 2282980; active = hit-call score of the fitted dose curve at least 0.9, where 1 is the maximum). The conditions noted are these: HepG2 Attagene TRANS reporter, LXRa transactivation. The method in brief: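 Transfect HepG2 with GAL4-UAS multiplex reporter constructs (TRANS format, chimeric receptor-GAL4); treat 24 h; extract RNA, reverse-transcribe, PCR-amplify, FAM-label, HpaI-digest; resolve fragments by capillary electrophoresis. Upward response vs DMSO.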

Assay [19] has as its target Hepatocyte nuclear factor 4-alpha (Homo sapiens) (UniProt P41235). Briefly: ATG_HNF4a_TRANS: Attagene TRANS-FACTORIAL HepG2 Assay for human Hepatocyte Nuclear Factor 4 alpha (HNF4a) (AID 2282982; active = hit-call score of the fitted dose curve at least 0.9, where 1 is the maximum). The note with it: HepG2 HNF4a transactivation reporter, mRNA readout. The method in brief: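 Gain-of-signal mRNA induction, relative to DMSO vehicle, was read after 24 h compound treatment of HepG2 cells bearing transfected GAL4-UAS reporters. Detection used RT-PCR, 6-FAM primer extension and capillary electrophoresis.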

Assay [20] deals with Estrogen-related receptor gamma (Homo sapiens) (UniProt P62508). Kind of assay: ATG_ERRg_TRANS: Attagene TRANS-FACTORIAL HepG2 Assay for human Estrogen-Related Receptor gamma (ERRg) (AID 2282977; active = hit-call score of the fitted dose curve at least 0.9, where 1 is the maximum;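 note: hits increase reporter signal over DMSO so potencies reflect activators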). The conditions noted are these: HepG2 Attagene TRANS reporter, ERRg transactivation. The method in brief: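 HepG2 cells transiently transfected with multiplexed GAL4-UAS reporter units and chimeric NR-Gal4 constructs were exposed to test chemicals for 24 h. Reporter mRNA was measured by RT-PCR, 6-FAM primer extension, HpaI digestion and capillary electrophoresis; gain-of-signal versus DMSO.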

In general, AC50 refers to the midpoint of the concentration-response curve, whichever way the signal moves.

Inconclusive results are not listed. Activity calls are given as the source filed them. Rule for the calls, unless noted: active = hit-call score of the fitted dose curve at least 0.9, where 1 is the maximum; inactive = score below 0.9.

Chain of Transcriptional activator Myb (Homo sapiens) (P10242 whole entry, looked up): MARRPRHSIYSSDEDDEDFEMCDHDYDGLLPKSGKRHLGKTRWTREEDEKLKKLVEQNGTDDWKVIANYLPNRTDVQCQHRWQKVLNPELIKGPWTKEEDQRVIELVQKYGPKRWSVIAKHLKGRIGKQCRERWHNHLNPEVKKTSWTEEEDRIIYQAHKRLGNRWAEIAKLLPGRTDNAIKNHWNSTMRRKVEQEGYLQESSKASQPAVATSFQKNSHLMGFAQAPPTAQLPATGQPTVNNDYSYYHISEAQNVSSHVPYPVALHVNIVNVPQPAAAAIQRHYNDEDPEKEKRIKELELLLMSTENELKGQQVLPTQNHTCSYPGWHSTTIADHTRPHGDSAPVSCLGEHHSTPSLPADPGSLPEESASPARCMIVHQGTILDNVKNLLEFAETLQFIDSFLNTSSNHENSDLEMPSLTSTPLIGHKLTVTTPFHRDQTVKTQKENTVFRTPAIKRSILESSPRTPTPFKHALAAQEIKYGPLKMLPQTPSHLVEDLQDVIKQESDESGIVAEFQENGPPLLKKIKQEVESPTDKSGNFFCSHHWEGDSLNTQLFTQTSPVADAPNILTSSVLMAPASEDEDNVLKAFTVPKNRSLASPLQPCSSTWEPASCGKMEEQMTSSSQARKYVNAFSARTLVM
Chain of Glucocorticoid receptor (Homo sapiens) (P04150 whole entry, looked up, the tested form may be a part): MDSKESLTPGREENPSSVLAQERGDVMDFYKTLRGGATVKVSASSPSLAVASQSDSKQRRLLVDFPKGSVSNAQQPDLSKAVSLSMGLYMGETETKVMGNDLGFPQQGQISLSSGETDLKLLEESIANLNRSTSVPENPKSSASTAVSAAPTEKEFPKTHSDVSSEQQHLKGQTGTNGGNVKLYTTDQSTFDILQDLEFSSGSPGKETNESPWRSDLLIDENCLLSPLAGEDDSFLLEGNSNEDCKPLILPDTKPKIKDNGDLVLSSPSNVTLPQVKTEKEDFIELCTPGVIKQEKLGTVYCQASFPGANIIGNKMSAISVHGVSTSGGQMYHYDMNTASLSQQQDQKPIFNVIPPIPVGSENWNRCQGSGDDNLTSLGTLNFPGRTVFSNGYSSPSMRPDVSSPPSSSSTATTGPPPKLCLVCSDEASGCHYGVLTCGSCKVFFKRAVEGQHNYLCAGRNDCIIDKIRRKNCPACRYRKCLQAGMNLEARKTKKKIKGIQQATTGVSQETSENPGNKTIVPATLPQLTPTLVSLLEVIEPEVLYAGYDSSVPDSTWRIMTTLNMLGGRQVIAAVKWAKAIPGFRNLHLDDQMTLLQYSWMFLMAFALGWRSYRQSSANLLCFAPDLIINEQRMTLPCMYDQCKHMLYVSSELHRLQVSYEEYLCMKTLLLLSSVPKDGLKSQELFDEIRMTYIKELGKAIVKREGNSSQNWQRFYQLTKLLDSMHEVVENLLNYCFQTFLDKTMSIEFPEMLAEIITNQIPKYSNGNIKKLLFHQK
Chain of Myc proto-oncogene protein (Homo sapiens) (P01106 whole entry, looked up, the tested form may be a part): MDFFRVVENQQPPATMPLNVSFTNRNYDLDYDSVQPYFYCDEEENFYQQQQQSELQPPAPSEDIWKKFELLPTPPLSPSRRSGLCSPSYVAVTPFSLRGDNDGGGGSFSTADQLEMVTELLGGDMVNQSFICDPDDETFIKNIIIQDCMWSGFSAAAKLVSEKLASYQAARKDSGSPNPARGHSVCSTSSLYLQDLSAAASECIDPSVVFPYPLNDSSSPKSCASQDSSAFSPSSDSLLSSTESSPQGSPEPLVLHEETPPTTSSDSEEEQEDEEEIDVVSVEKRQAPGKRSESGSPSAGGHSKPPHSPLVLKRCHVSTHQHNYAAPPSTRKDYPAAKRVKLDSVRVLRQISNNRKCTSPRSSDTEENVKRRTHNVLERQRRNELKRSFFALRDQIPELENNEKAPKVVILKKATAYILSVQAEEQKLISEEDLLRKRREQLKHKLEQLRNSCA
Chain of Oxysterols receptor LXR-alpha (Homo sapiens) (Q13133 whole entry, looked up, the tested form may be a part): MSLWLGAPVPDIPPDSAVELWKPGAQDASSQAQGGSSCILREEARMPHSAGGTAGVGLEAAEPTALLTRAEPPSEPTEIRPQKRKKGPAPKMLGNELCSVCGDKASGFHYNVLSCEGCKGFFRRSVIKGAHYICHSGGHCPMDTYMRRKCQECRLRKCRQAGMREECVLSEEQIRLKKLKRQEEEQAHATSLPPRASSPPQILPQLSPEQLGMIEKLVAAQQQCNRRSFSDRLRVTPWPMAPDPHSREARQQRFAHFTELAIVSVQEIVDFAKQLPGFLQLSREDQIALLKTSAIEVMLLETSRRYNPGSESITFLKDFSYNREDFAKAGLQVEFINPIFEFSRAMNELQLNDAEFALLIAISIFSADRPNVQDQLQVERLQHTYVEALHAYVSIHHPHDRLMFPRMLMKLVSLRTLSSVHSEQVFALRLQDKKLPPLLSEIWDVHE
Chain of Cellular tumor antigen p53 (Homo sapiens) (P04637 whole entry, looked up): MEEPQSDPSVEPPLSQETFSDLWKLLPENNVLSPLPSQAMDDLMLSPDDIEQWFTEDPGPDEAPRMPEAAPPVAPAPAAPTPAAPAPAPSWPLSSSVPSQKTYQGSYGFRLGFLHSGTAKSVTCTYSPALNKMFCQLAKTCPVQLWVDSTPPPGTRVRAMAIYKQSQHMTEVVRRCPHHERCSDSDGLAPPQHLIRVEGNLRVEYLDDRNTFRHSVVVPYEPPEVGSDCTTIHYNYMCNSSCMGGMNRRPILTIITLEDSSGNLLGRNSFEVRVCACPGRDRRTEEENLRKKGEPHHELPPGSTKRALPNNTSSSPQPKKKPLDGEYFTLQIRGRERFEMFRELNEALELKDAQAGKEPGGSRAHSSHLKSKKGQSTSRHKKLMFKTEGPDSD
Chain of Nuclear respiratory factor 1 (Homo sapiens) (Q16656 whole entry, looked up): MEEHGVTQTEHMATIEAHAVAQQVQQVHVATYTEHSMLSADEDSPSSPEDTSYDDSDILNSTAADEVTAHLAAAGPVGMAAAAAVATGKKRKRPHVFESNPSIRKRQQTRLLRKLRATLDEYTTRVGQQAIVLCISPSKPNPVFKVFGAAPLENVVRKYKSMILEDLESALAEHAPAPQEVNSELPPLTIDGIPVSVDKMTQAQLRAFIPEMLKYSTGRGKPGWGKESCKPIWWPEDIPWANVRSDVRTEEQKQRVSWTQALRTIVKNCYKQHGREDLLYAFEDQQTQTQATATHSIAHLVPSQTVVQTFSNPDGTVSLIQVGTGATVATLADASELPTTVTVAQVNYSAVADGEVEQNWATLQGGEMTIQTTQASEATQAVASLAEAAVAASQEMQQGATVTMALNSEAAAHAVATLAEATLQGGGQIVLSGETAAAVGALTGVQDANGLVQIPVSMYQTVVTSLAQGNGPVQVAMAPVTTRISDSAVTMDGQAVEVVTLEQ
Chain of Hepatocyte nuclear factor 4-alpha (Homo sapiens) (P41235 whole entry, looked up, the tested form may be a part): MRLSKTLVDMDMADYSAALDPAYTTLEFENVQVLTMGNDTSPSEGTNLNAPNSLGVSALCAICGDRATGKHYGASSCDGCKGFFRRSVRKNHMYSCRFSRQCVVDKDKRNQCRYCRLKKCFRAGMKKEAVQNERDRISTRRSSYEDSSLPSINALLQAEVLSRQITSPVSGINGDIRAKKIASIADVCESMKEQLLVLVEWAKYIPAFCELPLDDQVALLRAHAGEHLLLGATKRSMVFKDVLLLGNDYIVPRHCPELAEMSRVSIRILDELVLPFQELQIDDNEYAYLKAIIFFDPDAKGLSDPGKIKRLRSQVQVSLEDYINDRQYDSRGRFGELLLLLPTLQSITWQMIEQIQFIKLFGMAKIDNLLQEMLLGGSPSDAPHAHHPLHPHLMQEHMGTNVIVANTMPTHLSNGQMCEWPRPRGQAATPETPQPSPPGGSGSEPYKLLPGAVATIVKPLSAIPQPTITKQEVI
Chain of Nuclear receptor subfamily 4 group A member 2 (Homo sapiens) (P43354 whole entry, looked up): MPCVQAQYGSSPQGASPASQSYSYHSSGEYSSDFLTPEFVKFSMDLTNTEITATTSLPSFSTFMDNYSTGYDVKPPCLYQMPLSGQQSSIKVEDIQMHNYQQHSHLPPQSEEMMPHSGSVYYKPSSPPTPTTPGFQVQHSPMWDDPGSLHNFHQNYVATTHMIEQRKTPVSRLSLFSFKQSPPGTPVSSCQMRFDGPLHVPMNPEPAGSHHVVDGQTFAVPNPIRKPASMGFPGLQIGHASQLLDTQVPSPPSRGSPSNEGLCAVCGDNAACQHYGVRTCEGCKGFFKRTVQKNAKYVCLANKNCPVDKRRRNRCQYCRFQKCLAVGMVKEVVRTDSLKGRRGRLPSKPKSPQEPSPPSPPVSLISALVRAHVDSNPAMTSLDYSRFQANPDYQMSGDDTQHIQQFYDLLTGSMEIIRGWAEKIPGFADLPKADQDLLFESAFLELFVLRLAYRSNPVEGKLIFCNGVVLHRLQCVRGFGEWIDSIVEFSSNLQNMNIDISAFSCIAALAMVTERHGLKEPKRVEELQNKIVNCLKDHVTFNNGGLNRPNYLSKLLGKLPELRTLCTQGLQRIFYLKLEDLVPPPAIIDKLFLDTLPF
Chain of Oxysterols receptor LXR-beta (Homo sapiens) (P55055 whole entry, looked up, the tested form may be a part): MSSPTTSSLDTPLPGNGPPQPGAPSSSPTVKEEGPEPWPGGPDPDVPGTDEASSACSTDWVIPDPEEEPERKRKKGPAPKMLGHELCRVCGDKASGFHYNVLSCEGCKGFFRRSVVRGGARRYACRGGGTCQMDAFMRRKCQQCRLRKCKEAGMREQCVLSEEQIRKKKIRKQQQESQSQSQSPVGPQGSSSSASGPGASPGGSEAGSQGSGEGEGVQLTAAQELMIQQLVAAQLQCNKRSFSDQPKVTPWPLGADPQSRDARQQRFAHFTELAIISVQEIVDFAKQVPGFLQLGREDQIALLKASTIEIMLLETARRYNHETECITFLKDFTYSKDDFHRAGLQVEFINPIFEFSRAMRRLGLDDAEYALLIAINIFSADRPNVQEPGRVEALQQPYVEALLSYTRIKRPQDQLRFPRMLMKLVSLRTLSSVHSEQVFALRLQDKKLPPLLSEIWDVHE

For `CC1=CC(C)C(C=O)C(C)C1` (configuration not stated) (tested in a mixture with another compound), the outcome in assay [1], in [2], in assay [3], in assay [4], in [5] and in assay [6] was inactive. Besides, the compound was classed as inactive in assay [7], in assay [8], in assay [9], in assay [10], in [11] and in assay [12]. Moreover, the call in assay [13], in assay [14], in assay [15], in assay [16] and in assay [17] was inactive.
Turning to `C=CC(C)(CCC=C(C)C)OC(=O)CC` (configuration not stated), the outcome in assay [1], in [18], in [3], in assay [19], in assay [5] and in assay [6] was inactive. Besides, the outcome in [7], in assay [8], in assay [10], in assay [13] and in [14] was inactive. The AC50 in [12] is 68.1 µM (active).
As for `CCC(C)(CCCC(C)C)OC(C)=O` (configuration not stated), the outcome in [1], in [18], in [19], in assay [4], in assay [5] and in assay [7] was inactive. Also, the compound was called inactive in assay [8], in assay [10], in [12] and in assay [13].
Consider `CC(C)Cc1ccc(C(C)C(=O)O)cc1` (configuration not stated), for which the compound was called inactive in assay [20], in [19], in [5], in assay [6], in assay [7] and in assay [8]. Also, the call in [10], in [11], in assay [12], in [13], in [14] and in [15] was inactive. Also, the result in assay [16] and in [17] was inactive.
For the compound `C=C1CC[C@H]2O[C@]2(C)CC[C@@H]2[C@@H]1CC2(C)C`, the compound was classed as inactive in assay [1], in assay [18], in assay [3], in assay [4], in [5] and in assay [6]. Besides, the outcome in assay [7], in [8], in assay [9], in assay [10], in assay [11] and in [12] was inactive. Moreover, the compound was classed as inactive in [13] and in assay [14].
